Assay results from PubChem BioAssay AID588342 (National Center for Advancing Translational Sciences (NCATS), 2011).
In all, about 360,000 compounds went through this assay and about 25,000 (6.9%) were called active. Not shown: some 9% with an inconclusive outcome. What follows is part of a selection rich in actives, with near analogues and random picks from the rest. A number with no mark means an inactive call. The call rests on the fitted dose curve; in most records, active means well fitted inhibition curve with a large enough effect; inconclusive means small, poorly fitted or top-dose-only effect; inactive means flat fitted curve, though single readings scatter.

target: Luciferin 4-monooxygenase (Photinus pyralis) (UniProt P08659); assay: qHTS profiling assay for firefly luciferase inhibitor/activator using purifed enzyme and Km concentrations of substrates (counterscreen for miR-21 project); conditions: purified FLuc, luminescence inhibition; series mostly up to 57.5 µM; activity change, negative = inhibition: at the top concentration; further: nearly all actives have a fitted effect of over 55% in size;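 on activity change, negative = inhibition: plate controls were vehicle for no effect and reference inhibitor for full effect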
In short: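 Purified P. pyralis luciferase (10nM final) with 10uM D-luciferin and 10uM ATP (Km levels) in 50mM Tris acetate pH 7.5, 10mM Mg acetate, 0.01% Tween-20, 0.05% BSA; qHTS 6-point titration, ~60 µM downward; luminescence read.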
Potency means the concentration at half of the fitted maximal effect.

Chain of Luciferin 4-monooxygenase (Photinus pyralis) (P08659 whole entry, looked up): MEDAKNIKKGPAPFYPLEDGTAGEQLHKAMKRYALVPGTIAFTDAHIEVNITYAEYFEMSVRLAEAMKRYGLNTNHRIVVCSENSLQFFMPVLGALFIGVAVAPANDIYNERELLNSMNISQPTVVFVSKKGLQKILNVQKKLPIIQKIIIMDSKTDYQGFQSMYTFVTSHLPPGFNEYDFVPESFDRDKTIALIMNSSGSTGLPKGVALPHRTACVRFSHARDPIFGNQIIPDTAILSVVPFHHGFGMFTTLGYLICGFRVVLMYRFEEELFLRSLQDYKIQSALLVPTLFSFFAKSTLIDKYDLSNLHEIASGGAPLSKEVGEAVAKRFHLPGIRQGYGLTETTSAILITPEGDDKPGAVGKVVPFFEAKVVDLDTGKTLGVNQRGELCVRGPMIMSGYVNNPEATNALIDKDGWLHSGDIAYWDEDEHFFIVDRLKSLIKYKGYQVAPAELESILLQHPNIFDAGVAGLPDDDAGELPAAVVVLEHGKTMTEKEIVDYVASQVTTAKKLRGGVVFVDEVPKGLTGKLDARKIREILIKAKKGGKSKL

SMILES | activity change, negative = inhibition | Potency
Cc1[nH]n(-c2ccccc2)c(=O)c1CCOC(=O)c1ccc(C(F)(F)F)cc1 |  | 21.3 µM (active)
COC(=O)c1ccc(NCC(=O)N2CCCCCC2)cc1 | -11.5% | 
COc1ccc(CN2C(=O)C(C)S/C2=N/N=C/c2ccco2)cc1 (stereo not given) |  | 15.1 µM (active)
FC(F)(F)c1ccnc(Oc2ccc(C3=NCCS3)cc2)c1 |  | 3.38 µM (active)
COc1ccc(Cl)cc1NC(=O)Cn1c(=O)c2ccccc2n2nncc12 | -9.12% | 
Cc1cc(C(=O)Cn2cnc3cc([N+](=O)[O-])ccc3c2=O)c(C)n1CC1CCCO1 (stereo not given) | -17.8% | 
COc1cccc(C2C(C(=O)Nc3ccc(C)cc3C)=C(C)Nc3c(C(=O)Nc4ccccc4)cnn32)c1 (stereo not given) | -5.82% | 
Cc1cc(C(=O)CCl)c(C)n1CC1COc2ccccc2O1 (stereo not given) | -10.4% | 
CCCCN(CC)CCNC(=O)CCNC(=O)Cn1ccc2ccccc2c1=O | -0.654% | 
C/C(=N\NC(N)=S)c1cccnc1 | 0.115% | 
CCOC(=O)c1cc2c(=O)n3ccccc3nc2n(CC2CCCO2)c1=NC(=O)c1ccccc1Br (stereo not given) | -2.15% | 
CN1C(=O)c2ccccc2Sc2ccc(NC(=O)Cc3ccc(Cl)cc3)cc21 | -4.82% | 
CC12CCC(=O)N1C(C(=O)Nc1ccc(F)c(F)c1F)CS2 (stereo not given) | -0.97% | 
CCOC(=O)C1CCN(c2csc3ccc(C)cc3c2=O)CC1 |  | 7.57 µM (active)
Cc1ccc2c(c1)c1ncnc(N3CCc4ccccc4C3)c1n2C |  | 13.5 µM (active)
CCCOC1CCCN(C(=O)c2cc(COc3cncc(Cl)c3)on2)C1 (stereo not given) |  | 10.7 µM (active)
CC(C)N(Cc1nnc(-c2ccccc2Br)o1)C(=O)c1cc(Cl)nc2ccccc12 | 4.54% | 
Oc1ccccc1N1CCN(c2ncnc3sc(-c4ccccc4)cc23)CC1 | -11.7% | 
O=C(CNC(=O)c1ccccc1)NCC(=O)OCC(=O)c1ccccc1 | -4.07% | 
CCOC(=O)c1ccc(CSc2nnc3cc(C)c4ccccc4n23)cc1 | -16.9% | 
NC(CSC12CC3CC(CC(C3)C1)C2)C(=O)O (stereo not given) | 2.42% | 
Oc1ccc(-n2nnnc2SCc2c(F)cccc2Cl)cc1 | -3.56% | 

SMILES | activity change, negative = inhibition | Potency
CCCC(=O)Nc1nc2ccc(NC(=O)c3cccnc3)cc2s1 | -20.6% | 
O=C(c1ccc2c(c1)N(Cc1ccccc1F)C(=O)c1ccccc1S2(=O)=O)N1CCOCC1 | -3.29% | 
Cc1ccc2nc(COc3cccc(NC(=O)Nc4ccc(C)c(Cl)c4)c3)cc(=O)n2c1 | -15.5% | 
Cc1cc(C)c2oc(-c3cccc(NC(=O)c4cccc(F)c4)c3C)nc2c1 |  | 0.849 µM (active)
NS(=O)(=O)c1ccc(NC(=O)COc2ccc(S(=O)(=O)NC3CCCCC3)cc2)cc1 | -1.09% | 
CCC(=O)c1ccc(OCC(=O)N(CC)CC2COc3ccccc3O2)cc1 (stereo not given) | 11.9% | 
Cc1noc(C)c1CCC(=O)N1CCCC(CO)(Cc2ccccc2)C1 (stereo not given) |  | 19 µM (active)
COc1ccc(OCc2ccc(-c3nc(C#N)c(N4CCN(c5ccccc5)CC4)o3)o2)cc1 | -2.48% | 
COc1ccc(/C=C2/C(=O)N(c3ccccc3)N=C2C)c(OC)c1 |  | 15.1 µM (active)
O=C(Nc1ccccc1-c1ccccc1)c1cccs1 | 5.07% | 
CC(C)(C)C1C/C(=C/c2ccco2)C(=O)/C(=C/c2ccco2)C1 (stereo not given) | 8.48% | 
CNS(=O)(=O)c1cccc(C(=O)NCC2CCCCC2)c1 | 0.681% | 
O=C(NCc1cccs1)C1CCN(S(=O)(=O)c2ccc(Cl)cc2)CC1 | 1.13% | 
Cc1ccnc(NC(=O)CCCOc2ccccc2)c1 | 3.66% | 
Cc1ccc(NC(=O)C(C)OC(=O)Cc2c[nH]c3ccccc23)cc1S(=O)(=O)N1CCOCC1 (stereo not given) | -1.54% | 
COc1ccccc1C(=O)NNC(=O)CCN1C(=O)/C(=C\c2ccccc2)SC1=S | 2.85% | 
COc1cc(/C=N\NC(=O)C2C(=O)NCC2c2ccccc2)cc(OC)c1O (stereo not given) | 5.59% | 
Cc1cc(C)cc(NC(=O)CCCc2nc(-c3ccccc3Cl)no2)c1 | 5.49% | 
COc1cc([N+](=O)[O-])ccc1NC(=O)COC(=O)CCOc1ccc(C)cc1 | -1.29% | 
CC(=O)Cn1ncc(N2CCOCC2)c(Br)c1=O | -1.76% | 
CCCCN1C(=O)c2[nH]nc(-c3ccccc3O)c2C1c1cccc(OCc2ccccc2)c1 (stereo not given) | 1.47% | 
CSc1ccccc1C(=O)OCC(=O)N1CCN(C(C)=O)CC1 | -2.52% | 

SMILES | activity change, negative = inhibition | Potency
CCc1ccc(-c2nn(-c3ccccc3C)cc2C(=O)N2CCN(C3CCS(=O)(=O)C3)CC2)cc1 (stereo not given) | 2.23% | 
CC(C)OCCCn1c(SCC(=O)c2ccccc2)nc2c(sc3ccccc32)c1=O | -0.642% | 
Cc1c(C)n2c(SCC(=O)N3CCCC3)nnc2[nH]c1=O | -1.87% | 
O=C(c1nnc(-c2ccc(Cl)cc2)o1)C1CCCC1 |  | 5.36 µM (active)
COc1ccc(NC(=O)NCc2ccc3c(c2)OCO3)c(OC)c1 | 6.28% | 
CCOc1ccc(N(C)S(=O)(=O)c2cc(-c3cnc(C)o3)ccc2OC)cc1 | -13.9% | 
COc1ccc(C(=O)CSc2nnnn2C)c(OC)c1 | -3.87% | 
CC(NC(=O)c1cc(Sc2ccc(F)cc2F)nc2ccccc12)c1ccccc1 (stereo not given) | 4.18% | 
Cc1ccc(CN2CCC(CNC(=O)c3cnn(-c4ccc(C)cc4)c3C3CCN(C(=O)OC(C)(C)C)CC3)CC2)cc1 | -2.42% | 
Cc1nnc(N(Cc2ccco2)C(=O)c2ccno2)s1 | -14.6% | 
O=C(COC(=O)c1c2c(nc3ccccc13)CCCC2)c1ccc(Br)s1 |  | 15.1 µM (active)
C/C(=N\NC(=O)CSc1nc2ccccc2c(=O)n1-c1ccccc1C)c1cccs1 | 2.93% | 
O=C(NC(=O)c1ccccc1N1CCCCC1)Nc1ccc(Br)cc1 | -6.23% | 
CCOc1ccc(Nc2ncnc3scc(-c4ccc(OC)cc4)c23)cc1 | 3.74% | 
CC(C)c1ccc(Cn2c(COc3ccccc3)nc3ccccc32)cc1 |  | 19 µM (active)
CCOc1ccc(C(=O)Nc2nccs2)cc1[N+](=O)[O-] | -17.8% | 
COc1ccc(NC(=O)c2cc3cc(C)ccc3n2C)cc1 | -4.75% | 
Cc1ccccc1C(=O)NCc1nc(-c2ccc(Cl)cc2)no1 | -1.77% | 
CCN(CC)C(CNC(=O)CSc1nnnn1-c1cccc(F)c1)c1ccco1 (stereo not given) | -1.72% | 
CCc1c(C)nc2cc(-c3cccs3)[nH]n2c1=O |  | 16.9 µM (active)
COc1cccc(NC(=O)Nc2ccc3c(c2)N(C)C(=O)c2ccccc2S3)c1 | 1.22% | 
